# From ChEMBL document CHEMBL3988442, “University of Dundee, Small-Polar-MMV Screening Library” (2021)
# The campaign covered roughly 48,000 compounds. About 13,000 (27%) showed an effect of 50% or more. The list shows a part of the results.
# Test system: Wolbachia pipientis
# Experiment: Anti-Wolbachia Cell-Based Screen
# Type: functional
# Design: scale not given: in the data most compounds retested in dose-response had high values
# Conditions: 5 µM
row,SMILES,Percent Effect
1,COc1ccc(Br)c(C(=O)NCC2CCN(C(=O)c3ccoc3)CC2)c1,-6.269%
2,COc1ccccc1CN1CCCCC1c1n[nH]cc1-c1cc(C)no1.Cl (stereo unspecified),107.2%
3,CCn1cc(CN2CCc3nc(-c4ccccn4)nc(O)c3C2)cn1,107.7%
4,COCCNC(=O)C1CN(Cc2cccnc2)Cc2ccnn2C1.O=C(O)C(F)(F)F.O=C(O)C(F)(F)F.O=C(O)C(F)(F)F (stereo unspecified),1.319%
5,O=C(c1ccc(S(=O)(=O)NCC(F)F)cc1)N1C[C@H]2CNC[C@H]2C1,19.64%
6,COCc1cc(C[C@@H]2CC[C@H](O)[C@@H](CNCC(C)C)O2)no1,-7.367%
7,CC(C1CCN(Cc2ccc(N(C)C)nc2)CC1)N(C)C (stereo unspecified),14.62%
8,Cn1cc(CN2C[C@@H](F)[C@@H](OCc3nc4cnccc4[nH]3)C2)cn1,-2.303%
9,Cc1ccsc1C(=O)N1CC[C@H]2CO[C@H](CN(C)C)[C@H]2C1.O=C(O)C(F)(F)F,3.155%
10,Cc1ccc(CNC2CC3(CCN(CCO)CC3)c3ccccc32)s1.O=C(O)C(F)(F)F.O=C(O)C(F)(F)F (stereo unspecified),107.2%
11,O=C(O)C(F)(F)F.O=C(c1ccccc1)N1CCO[C@@H]2CN(c3cnccn3)C[C@@H]2C1,-2.123%
12,Cc1cc(C[C@@H]2COC[C@@H]2NC(=O)CN2CCCC2)on1,-5.725%
13,CCc1nc(C2CCCN2Cc2nccn2Cc2ccccc2)no1 (stereo unspecified),3.12%
14,CO[C@H]1COCCN(C(=O)c2ccc(C#N)cc2)C1,6.544%
15,COc1cccc(CNC(=O)c2ccccc2-n2cnc(CN)c2)c1,113.9%
16,CC(C)c1nccn1C1CCCN(C(=O)c2cccc3c2OCO3)C1 (stereo unspecified),-5.15%
17,CCC(=O)N1CCC(n2cc(C(C)(C)O)nn2)CC1,-6.105%
18,CN(C)CCNc1cc(-c2ncccc2Cl)c2cc[nH]c2n1,-5.947%
19,Cc1nccn1-c1cncc(C2CCCN2Cc2cccnc2)n1 (stereo unspecified),117.3%
20,CC(C)(CNC(=O)Nc1ccc(S(=O)(=O)C(F)F)cc1)N1CCOCC1,14.64%
21,O=C(NCc1nncn1C1CC1)Nc1ccc(OC2CCC2)c(F)c1,8.636%
22,CN1CC(Oc2ccc(Cl)cc2)=NC(SCC(=O)c2ccccc2)=N1,11.49%

row,SMILES,Percent Effect
1,CCNC(=O)[C@@H]1C[C@H](NC(=O)Cc2ccsc2)CN1Cc1ccc(C)o1,8.656%
2,Cc1cc(CN2CCC(c3cc(Cc4ccccc4)n[nH]3)CC2)[nH]n1,25.91%
3,Cc1ccc(C(CNC(=O)Nc2cn[nH]c2)N2CCOCC2)o1 (stereo unspecified),59.24%
4,C[C@H](NC(=O)c1cnc(-c2ccccc2)nc1O)C(N)=O,-2.731%
5,Cc1nc(N2CCN(C)CC2)ncc1C(=O)N1CCCCC1,123.3%
6,CCCNC(=O)CSc1nnc2[nH]c(=O)c3c(n12)CCCC3,1.807%
7,Cc1cc(C(=O)N2CCC(c3nccn3CCCN(C)C)CC2)no1,1.64%
8,CCN(CCC#N)Cn1ncc2cn(-c3ccccc3)nc2c1=O,15.78%
9,Cc1cc(NC(=O)N(CC2CCOC2)C2CC2)no1 (stereo unspecified),-8.865%
10,CN(Cc1cccnc1)[C@@H]1CN(Cc2ccccn2)[C@@H]2CCCO[C@H]12,150.6%
11,CCNC(=O)N1CCN(Cc2nc3ccccc3[nH]2)[C@@H]2CS(=O)(=O)C[C@@H]21,3.535%
12,Cc1cccc(C2CCCN2C(=O)CN(C)S(C)(=O)=O)c1C (stereo unspecified),-12.58%
13,CN1CCc2[nH]cnc2C12CCN(C(=O)c1noc3c1CCCC3)CC2,33.96%
14,CN(Cc1ccsc1)C(=O)Nc1ccc(=O)n(C)c1,-4.532%
15,COc1ccccc1[C@@H]1CN(Cc2ccncc2)C[C@H]1C(=O)O,-10.92%
16,O=C(C1CCCO1)N1CCC(c2nc(-c3ccccc3)n[nH]2)CC1 (stereo unspecified),-16.11%
17,CN(C)C(=O)c1cn[nH]c1C1CCCN1Cc1nccn1C.O=CO (stereo unspecified),83.24%
18,CCCNC(=O)CN1CCC(C(=O)Nc2cnn(CC)c2)CC1,2.919%
19,CN1CCC2(C=C(C(=O)N(C)C)c3ccccc32)CC1,111.1%
20,COc1cccc(-c2noc(C3CCN(Cc4ccccc4C)C3)n2)c1.Cl (stereo unspecified),79.37%
21,Cc1c(C(=O)NC(CN2CCCC2=O)c2ccccc2)cnn1C (stereo unspecified),-6.718%
22,CC(=O)N1CCOC2(CCN(C(=O)c3cnoc3C)CC2)C1,6.241%

row,SMILES,Percent Effect
1,CN(Cc1ccon1)C(=O)CN1C(=O)OC(C)(C)C1=O,-6.77%
2,O=C(Cc1ccc2c(c1)CCO2)Nc1cccnc1-n1cncn1,-24.6%
3,COc1ccc2c(c1)CC(C1CCOCC1)N(C(=O)c1ccn(C)n1)C2 (stereo unspecified),107.8%
4,Cc1cnc(N2CCC3(CCC(C(=O)NC(C)C)OC3)CC2)nc1 (stereo unspecified),-9.523%
5,CNc1cccc(C2CCCN(C(=O)c3ccn(C)n3)C2)n1 (stereo unspecified),117.7%
6,CC(C)(C)CC(=O)N1CC[C@H]2CC(=O)N(CCc3c[nH]cn3)CC[C@H]2C1,-18.99%
7,COC(=O)c1ccccc1NS(=O)(=O)c1c(C)nn(C)c1C,21.66%
8,CN(C)CCO[C@H]1CN(Cc2cccc(C#N)c2)[C@@H]2COC[C@H]12.O=C(O)C(F)(F)F.O=C(O)C(F)(F)F,-16.47%
9,CC1CCN(S(=O)(=O)NCCCn2cncn2)CC1,4.517%
10,Cc1cc(CN(C)C(=O)NCc2ccnc(SC(C)(C)C)c2)no1,-6.174%
11,O=C1OC2(CCNCC2)CN1CC(=O)N1CCC1c1cccs1 (stereo unspecified),-13.03%
12,O=C(Cn1cccnc1=O)NCC1Cc2ccccc2O1 (stereo unspecified),-8.588%
13,CCOc1cccc(C(=O)N2CCN(c3nccc(OC)n3)CC2)c1,-0.7298%
14,CC(C)N1CCC(Cc2cncc(-c3cccc(C(=O)O)c3)n2)CC1,108.9%
15,O=C(NC1CC1)C1CCN(c2nc3nc[nH]c(=O)c3s2)CC1,99.33%
16,O=C(NCc1ccccn1)c1cncc(C2CCCN2)n1 (stereo unspecified),138.1%
17,CCn1ccc(C(=O)N(C)Cc2cnn(-c3cccc(OC)c3)c2)n1,-12.09%
18,CCc1nnsc1C(=O)NCCCC(CC)(CC)C1OCCO1,-13.99%
19,COc1ccccc1CN1CC(OC)CN(C(=O)CC(C)C)CC1=O (stereo unspecified),106.9%
20,CC(C)NC(=O)[C@@H]1C[C@@H]2CCN(Cc3ccoc3)C[C@H]2O1.O=C(O)C(F)(F)F,74.8%
21,CCc1[nH]c2c(CNc3cc(C)nc(NC)n3)cc(C)cc2c1C,7.086%
22,COc1ccc(C(=O)C2CCCN(c3cnccn3)C2)c(C)c1 (stereo unspecified),-36.51%

row,SMILES,Percent Effect
1,Cc1nc2c(c(NCCc3nccs3)n1)CCN(CC1CC1)CC2,100.8%
2,COc1c(CNC2CCC(O)CC2)c(C(C)C)nn1C (stereo unspecified),106.7%
3,CCO[C@@H]1CC[C@H]2[C@H]1OCCN2C(=O)c1ccc(C)o1,0.08907%
4,CC(=O)N1CCC(NC2(Cc3cc(C(C)(C)O)on3)COC2)CC1,1.756%
5,Cc1ccc(OCC(O)CN(C)CC(=O)Nc2cc(C)on2)c(C)c1 (stereo unspecified),9.432%
6,O=C(c1cc2c(s1)CCC2)N1CCCCC1Cn1cccn1 (stereo unspecified),-2.201%
7,Cc1csc(Nc2nccnc2C2CCCN2S(C)(=O)=O)n1 (stereo unspecified),47.35%
8,Cc1nc(CN2CCn3cc(CNC(=O)C4CCC4)nc3C2)cs1.O=C(O)C(F)(F)F,-18.19%
9,Cn1nnc2c1C(COCc1ccccn1)CN(C(=O)c1cccs1)C2.O=C(O)C(F)(F)F (stereo unspecified),-3.747%
10,CC(C)c1nnc(NC(=O)c2cccc(OCC(F)(F)F)n2)[nH]1,-13.63%
11,CN(CC(=O)NCC(CCO)c1ccccc1)C(=O)OC(C)(C)C (stereo unspecified),2.407%
12,COc1c(C)cnc(CN(C)C(=O)c2ccccc2F)c1C,-7.265%
13,O=C(COC1CCCC1)NC(C(=O)Nc1cc[nH]n1)c1ccccc1 (stereo unspecified),-15.76%
14,CN1CCC2(Cc3ccccc3CN(C(=O)Cc3cccc(Cl)c3)C2)C1 (stereo unspecified),135.8%
15,O=C1NCCN1C1CCCN(Cc2coc(-c3cccs3)n2)C1 (stereo unspecified),113.2%
16,CC(=O)N1CCN(Cc2ccc(C(F)(F)F)c(F)c2)CC(O)C1 (stereo unspecified),-15.55%
17,Cc1nnc(CN2CCCC2c2ccsc2)o1 (stereo unspecified),42.12%
18,FC(F)(F)c1cc(C2CCCN(c3ncccn3)C2)n2ccnc2n1 (stereo unspecified),126.4%
19,N#Cc1c(N)nc2c(c1C1CCOC1)CCc1cc(O)ccc1-2 (stereo unspecified),95.46%
20,CC(C)c1nc2c(n1C)CCN(CC(=O)NCc1ccccn1)C2,-5.66%
21,O=C(NC1CCCCC1)N1C[C@@H]2OCCN(C(=O)c3ccco3)[C@@H]2C1,2.504%
22,Cc1cc(C)n(CCC(=O)N2CCCC(n3cncn3)C2)n1 (stereo unspecified),-3.067%

row,SMILES,Percent Effect
1,CCC(CNC(=O)c1c(C)nn(C)c1OC)Oc1ccccc1 (stereo unspecified),-1.987%
2,Cc1nc(CN2CCC3(CCCN(C(=O)c4cnccn4)C3)C2)cs1.O=C(O)C(F)(F)F (stereo unspecified),-5.513%
3,COCCC1(CO)CCCN(Cc2ccc(C#N)cc2)C1 (stereo unspecified),0.3825%
4,CCOCC1CN(C(=O)CC2=CCCCC2)Cc2nnn(C)c21 (stereo unspecified),41.96%
5,O=C(NCCCNc1ccccc1)c1scnc1Cl,2.651%
6,CCN1CCC(CC(=O)N[C@H](C(=O)O)c2cccc(F)c2F)CC1,0.01063%
7,Nc1ncc(-c2ccc(C(F)(F)F)cc2)c(C2CCCNC2)n1 (stereo unspecified),52.9%
8,CN(C)c1cccc(C2CCCN2CCCN2CCOC2=O)c1 (stereo unspecified),-17.44%
9,CCN(Cc1csc(CS(C)(=O)=O)n1)c1cccc(F)c1,0.8671%
10,Cc1cc(NS(=O)(=O)c2cnc3onc(C)c3c2)no1,-3.715%
11,COCCn1ccnc1C1CCCN(c2cnccn2)C1 (stereo unspecified),-8.201%
12,Cc1[nH]ncc1C(=O)N1CCCC(n2cncn2)C1 (stereo unspecified),-1.83%
13,CCCOc1cc(C)ccc1NC(=O)NCCC(=O)N(C)C,-7.738%
14,C1CC(CN2CC[C@@H]3O[C@@H](c4nnc(C5CC5)o4)C[C@H]3C2)CCO1,104.3%
15,Cc1cccc(C(=O)Nc2cccc3c2C(=O)NC3)n1,-5.114%
16,Cc1cncc(C(=O)N2Cc3ccccc3C3(CCN(C)CC3)C2)c1,-5.03%
17,Cc1cc(NCCSc2nccn2C)n2nc(C)c(C)c2n1,108.3%
18,CC(C)c1noc(C(C)N2CCN(c3ccc(C#N)cn3)CC2)n1 (stereo unspecified),186.4%
